Values joined by “and” are separate entries in the source; they are usually repeats but may differ in a detail not shown here. Equal values may be shown once. Compounds without any hit were thinned out: in the full panel of roughly 79,000, 15% have a hit. A number with no mark means an inactive call. No stated cut-off is given here; in the data, active means growth inhibition above about 70%; inactive means the rest.

The first test in a line: NCI Yeast Anticancer Drug Screen. Data for the sgs1 mgt1 strain (AID 161).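 Further: 0% = growth of cultures given vehicle only.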 To be noted: S. cerevisiae sgs1 mgt1 strain, stronger effect = higher value; at 50.0 µM unless noted. The method, boiled down: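 Percent growth inhibition was derived by comparing compound-exposed mutant yeast with vehicle-exposed cultures. The strain carries alterations in DNA damage repair.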
For the molecule `CCCCCCCCN(CCCCCCCC)CC(O)c1cc(Cl)c(Cl)c(Cl)c1` (stereo not drawn), the growth inhibition is 47.4%.

With `NC(=O)C1CC1`, the growth inhibition is -9.7%.

As to `O=C1OC(/C=C/c2ccccc2)=NC/1=C\c1ccc2c(c1)OCO2`, the growth inhibition is -16.4%.

Take `CCOc1ccc(C(=O)C[N+]2(CCc3ccccc3)CCOCC2)cc1`: the growth inhibition was 11.6%.

On to `c1ccc2c(c1)OC1OC2Oc2ccccc21`, for which the growth inhibition is -26.3% and 7.8%.

On to `CC(C)=C(Nc1ccccc1)NC(C)C`, for which the growth inhibition was -28.4%.

As to `O=C1c2ccccc2NC(O)c2cccn21` (stereo not drawn), the growth inhibition is -3.75%.

Regarding `O=c1[nH]c2[nH]c(=S)[nH]c(=O)c2[nH]1`, the growth inhibition was -8.5%.

Turning to `Cc1ccc(NC(=O)C2CCCCC2)cc1`, the growth inhibition was -6.6%.

Take `N#CC1(OC2CCCCO2)Cc2ccccc2C1` (stereo not drawn): the growth inhibition was -13.3%.

For `CCCC1([N+](=O)[O-])c2ccccc2-c2ccc([N+](=O)[O-])cc21` (stereo not drawn), the growth inhibition was 22.4%.

For the molecule `CC(=O)Nc1ccc2nc(SC(C)C)sc2c1`, the growth inhibition is 31.6%.

Regarding `Nc1c(Br)cc(Br)cc1C(=O)O`, the growth inhibition is 42.2%.

As for `Cc1ccc(N2C(=O)CC(NC3CCCCC3)C2=O)cc1` (stereo not drawn), the growth inhibition is -9.65%.

For the molecule `CCCCN(CCCC)CC(=O)NC(=O)c1ccccc1`, the growth inhibition is 3.35%.

Take `Cc1ccc(C)c(NC(=O)Nc2ccccc2)c1`: the growth inhibition is -7.2%.

In the case of `N#Cc1ccccc1NC(=O)C(=O)c1c(O)c2ccccc2oc1=O`, the growth inhibition is -16.1%.

With `CCOC(=O)/C=C/CCC(C)(C)COC(C)=O`, the growth inhibition was -36.9%.

Regarding `Nn1c(-c2cccc(Cl)c2)nc2ccccc2c1=O`, the growth inhibition is 13%.

Turning to `COc1ccc(OC(C)C(=O)O)c2c(=O)ccccc12` (stereo not drawn), the growth inhibition is -5.2%.

As to `COc1ccc(-c2nc(Sc3c([N+](=O)[O-])ncn3C)n[nH]2)cc1`, the growth inhibition was 3.7%.

Take `N#CCN1CCc2ccccc2C1`: the growth inhibition was -6.65%.

In the case of `O=C1c2sc(-c3ccc(Cl)cc3)cc2-n2cccc21`, the growth inhibition is 2.15%.

Consider `C=CCSC[C@H](NC(=O)COc1ccccc1)C(=O)NC(C(=O)OCc1ccc([N+](=O)[O-])cc1)=C(C)C`, for which the growth inhibition was 24.6%.

Take `O=C1CCCNC(=O)N1`: the growth inhibition is -19.3%.

Take `CC12C(=O)C(C(c3ccccc3)=C1c1ccccc1)C1C(=O)OC(=O)C12` (stereo not drawn): the growth inhibition was -0.15%.

For `CCCCCCCCCCCCCCCCCC(=O)N/N=C\c1c(O)ccc2ccccc12`, the growth inhibition is 4.85%.

For `O=C(Cc1ccccc1)c1ccccc1C(=O)NCc1ccncc1`, the growth inhibition is 2.25%.

`CCCCC1(N=[N+]=[N-])C(=O)C2C=CC=C3c4ccccc4N(C1=O)C32` (stereo not drawn): the growth inhibition is -5.8%.

With `NC(=S)N/N=C\c1cccc(O)c1O`, the growth inhibition was 21%.

Consider `O=C(Cc1ccccc1)C(c1ccccc1)C(c1ccccc1)c1ccccc1` (stereo not drawn), for which the growth inhibition is 5.25%.

On to `CN(C)CCC(C#N)c1ccccc1` (stereo not drawn), for which the growth inhibition was -2.7%.

With `CC(C)c1cc(C(C)C)c(S(=O)(=O)N/N=C2\C=CCC(C)(C)C2)c(C(C)C)c1`, the growth inhibition was 24.1%.

`N.N.N.N.O=C([O-])O.O=C([O-])[O-].[Co+3]`: the growth inhibition is 12.1%.

On to `CN(N=O)C(=O)NCCn1cnc2c(=O)[nH]cnc21`, for which the growth inhibition is -5.35%.

With `O=c1[nH]c(=O)n(C2CC(O)C(CO)O2)cc1C#Cc1c(F)c(F)c(F)c(F)c1F` (stereo not drawn), the growth inhibition is -16.4%.

As to `CC(C)(C)c1cc2c(O)c3cccc4c(=O)c5cccc6c5-c(c34)c2c(c1)c6=O`, the growth inhibition was -26.8%.

As to `O=C1c2cc([N+](=O)[O-])ccc2-c2ccc3c4ccc5c6c(ccc(c7ccc1c2c73)c64)C(=O)c1cc([N+](=O)[O-])ccc1-5`, the growth inhibition is -3.15%.

As for `Cc1ccccc1C(=O)NC(O)(C(F)(F)F)C(F)(F)F`, the growth inhibition is 14.6%.

The nature of a further test: NCI Yeast Anticancer Drug Screen. Data for the cln2 rad14 strain (AID 165).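 Further: 0% = growth equal to vehicle treated cultures.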 To be noted: S. cerevisiae cln2 rad14 strain, stronger effect = higher value; at 50.0 µM unless noted. The method, boiled down: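 Growth inhibition, relative to vehicle-treated controls, is the read-out. The test organism is a yeast strain with defined genetic alterations, cln2 rad14.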
Consider `CCCCCCCCN(CCCCCCCC)CC(O)c1cc(Cl)c(Cl)c(Cl)c1` (stereo not drawn), for which the growth inhibition was 53.9%.

As for `NC(=O)C1CC1`, the growth inhibition is -7.7%.

In the case of `O=C1OC(/C=C/c2ccccc2)=NC/1=C\c1ccc2c(c1)OCO2`, the growth inhibition is -21.1%.

Take `CCOc1ccc(C(=O)C[N+]2(CCc3ccccc3)CCOCC2)cc1`: the growth inhibition is 6.2%.

Turning to `c1ccc2c(c1)OC1OC2Oc2ccccc21`, the growth inhibition is 1.6% and -6.05%.

Take `CC(C)=C(Nc1ccccc1)NC(C)C`: the growth inhibition is -16.2%.

Take `O=C1c2ccccc2NC(O)c2cccn21` (stereo not drawn): the growth inhibition is -25.9%.

Turning to `O=c1[nH]c2[nH]c(=S)[nH]c(=O)c2[nH]1`, the growth inhibition is -11.7%.

For the molecule `Cc1ccc(NC(=O)C2CCCCC2)cc1`, the growth inhibition is 10.6%.

Turning to `N#CC1(OC2CCCCO2)Cc2ccccc2C1` (stereo not drawn), the growth inhibition is -48.9%.

With `CCCC1([N+](=O)[O-])c2ccccc2-c2ccc([N+](=O)[O-])cc21` (stereo not drawn), the growth inhibition is 11%.

In the case of `CC(=O)Nc1ccc2nc(SC(C)C)sc2c1`, the growth inhibition is 17.4%.

In the case of `Nc1c(Br)cc(Br)cc1C(=O)O`, the growth inhibition was 17.1%.

For `Cc1ccc(N2C(=O)CC(NC3CCCCC3)C2=O)cc1` (stereo not drawn), the growth inhibition is -2.2%.

On to `CCCCN(CCCC)CC(=O)NC(=O)c1ccccc1`, for which the growth inhibition was -38.5%.

`Cc1ccc(C)c(NC(=O)Nc2ccccc2)c1`: the growth inhibition is -25.1%.

With `N#Cc1ccccc1NC(=O)C(=O)c1c(O)c2ccccc2oc1=O`, the growth inhibition was -16.9%.

As for `CCOC(=O)/C=C/CCC(C)(C)COC(C)=O`, the growth inhibition is -49.8%.

Regarding `Nn1c(-c2cccc(Cl)c2)nc2ccccc2c1=O`, the growth inhibition was 25.7%.

In the case of `COc1ccc(OC(C)C(=O)O)c2c(=O)ccccc12` (stereo not drawn), the growth inhibition is 25.2%.

`COc1ccc(-c2nc(Sc3c([N+](=O)[O-])ncn3C)n[nH]2)cc1`: the growth inhibition is 25.7%.

Consider `N#CCN1CCc2ccccc2C1`, for which the growth inhibition was -33.9%.

`O=C1c2sc(-c3ccc(Cl)cc3)cc2-n2cccc21`: the growth inhibition was 2.5%.

As to `C=CCSC[C@H](NC(=O)COc1ccccc1)C(=O)NC(C(=O)OCc1ccc([N+](=O)[O-])cc1)=C(C)C`, the growth inhibition was 31.1%.

As for `O=C1CCCNC(=O)N1`, the growth inhibition was 4.35%.

`CC12C(=O)C(C(c3ccccc3)=C1c1ccccc1)C1C(=O)OC(=O)C12` (stereo not drawn): the growth inhibition is -1.6%.

For the molecule `CCCCCCCCCCCCCCCCCC(=O)N/N=C\c1c(O)ccc2ccccc12`, the growth inhibition is 2.15%.

For the molecule `O=C(Cc1ccccc1)c1ccccc1C(=O)NCc1ccncc1`, the growth inhibition was -20.5%.

As for `CCCCC1(N=[N+]=[N-])C(=O)C2C=CC=C3c4ccccc4N(C1=O)C32` (stereo not drawn), the growth inhibition is -43.2%.

With `NC(=S)N/N=C\c1cccc(O)c1O`, the growth inhibition was 7%.

As for `O=C(Cc1ccccc1)C(c1ccccc1)C(c1ccccc1)c1ccccc1` (stereo not drawn), the growth inhibition was 13.6%.

For `CN(C)CCC(C#N)c1ccccc1` (stereo not drawn), the growth inhibition is -26.4%.

On to `CC(C)c1cc(C(C)C)c(S(=O)(=O)N/N=C2\C=CCC(C)(C)C2)c(C(C)C)c1`, for which the growth inhibition was -47.4%.

Consider `N.N.N.N.O=C([O-])O.O=C([O-])[O-].[Co+3]`, for which the growth inhibition is 26.9%.

Take `CN(N=O)C(=O)NCCn1cnc2c(=O)[nH]cnc21`: the growth inhibition is -56.8%.

Turning to `O=c1[nH]c(=O)n(C2CC(O)C(CO)O2)cc1C#Cc1c(F)c(F)c(F)c(F)c1F` (stereo not drawn), the growth inhibition was 11.8%.

As to `CC(C)(C)c1cc2c(O)c3cccc4c(=O)c5cccc6c5-c(c34)c2c(c1)c6=O`, the growth inhibition was 7.2%.

For `O=C1c2cc([N+](=O)[O-])ccc2-c2ccc3c4ccc5c6c(ccc(c7ccc1c2c73)c64)C(=O)c1cc([N+](=O)[O-])ccc1-5`, the growth inhibition was 21.4%.

In the case of `Cc1ccccc1C(=O)NC(O)(C(F)(F)F)C(F)(F)F`, the growth inhibition is 32.9%.
